This passage reports NP40-soluble protein abundance results from the supplement of paper PMC6411743.

Compound in the assay: Nc1nc2c(ncn2[C@@H]2O[C@H](COP(=O)(O)OP(=O)(O)OP(=O)(O)O)[C@@H](O)[C@H]2O)c(=O)[nH]1 [guanosine triphosphate]
As to the kind of experiment: NP40-soluble protein abundance relative to vehicle (solubility fold change) (ratio); higher = more soluble protein in presence of GTP. How it is done:
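Solubility proteome profiling in Jurkat crude lysate. Lysate was treated with Mg-GTP (0.1-10 mM) for 10 min at room temperature and 3 min at 37 °C, then solubilised with 0.8% NP40 and benzonase, followed by ultracentrifugation. Proteins were quantified by TMT10 LC-MS/MS; the value is the NP40-soluble abundance relative to the NP40-processed vehicle, from 3 independent experiments.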

± gives the standard deviation of the averaged measurements. About 5,400 targets were measured; listed, in parts, are those with the largest changes and a random draw of the rest.

UniProt P51957, sequence (P51957 whole entry, looked up, one chain of several): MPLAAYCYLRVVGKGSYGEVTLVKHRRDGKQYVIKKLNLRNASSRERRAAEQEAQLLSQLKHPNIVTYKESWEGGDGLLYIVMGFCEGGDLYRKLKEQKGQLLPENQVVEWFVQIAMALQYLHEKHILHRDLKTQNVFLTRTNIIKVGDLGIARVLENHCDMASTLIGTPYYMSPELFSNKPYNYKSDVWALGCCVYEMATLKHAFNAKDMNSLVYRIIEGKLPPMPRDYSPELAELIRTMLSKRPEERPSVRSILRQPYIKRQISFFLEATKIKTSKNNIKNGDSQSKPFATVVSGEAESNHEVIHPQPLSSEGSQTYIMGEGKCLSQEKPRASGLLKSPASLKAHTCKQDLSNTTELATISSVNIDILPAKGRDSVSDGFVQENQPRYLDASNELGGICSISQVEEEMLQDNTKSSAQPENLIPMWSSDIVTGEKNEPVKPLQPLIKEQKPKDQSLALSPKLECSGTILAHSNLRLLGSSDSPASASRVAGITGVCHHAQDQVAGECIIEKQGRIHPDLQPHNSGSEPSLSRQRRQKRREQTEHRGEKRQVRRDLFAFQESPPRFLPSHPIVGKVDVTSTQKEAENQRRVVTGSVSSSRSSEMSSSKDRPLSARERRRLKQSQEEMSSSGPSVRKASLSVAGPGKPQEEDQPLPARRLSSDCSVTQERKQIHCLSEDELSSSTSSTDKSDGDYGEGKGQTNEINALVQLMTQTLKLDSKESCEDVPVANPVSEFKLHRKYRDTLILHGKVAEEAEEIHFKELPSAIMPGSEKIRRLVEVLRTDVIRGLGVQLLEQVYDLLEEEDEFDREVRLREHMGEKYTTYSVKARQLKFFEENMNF
UniProt P49585, sequence (P49585 whole entry, one chain of several): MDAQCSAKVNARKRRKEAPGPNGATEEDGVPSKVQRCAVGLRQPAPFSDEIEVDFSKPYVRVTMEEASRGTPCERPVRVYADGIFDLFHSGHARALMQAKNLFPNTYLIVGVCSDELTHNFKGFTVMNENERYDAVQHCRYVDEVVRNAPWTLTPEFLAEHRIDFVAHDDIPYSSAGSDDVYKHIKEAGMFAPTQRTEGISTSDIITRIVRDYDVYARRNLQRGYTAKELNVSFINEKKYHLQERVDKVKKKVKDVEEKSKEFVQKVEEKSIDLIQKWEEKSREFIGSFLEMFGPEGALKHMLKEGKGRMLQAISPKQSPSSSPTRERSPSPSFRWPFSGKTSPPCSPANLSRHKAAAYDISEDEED
UniProt Q9NUM4, sequence (Q9NUM4 whole entry, one chain of several): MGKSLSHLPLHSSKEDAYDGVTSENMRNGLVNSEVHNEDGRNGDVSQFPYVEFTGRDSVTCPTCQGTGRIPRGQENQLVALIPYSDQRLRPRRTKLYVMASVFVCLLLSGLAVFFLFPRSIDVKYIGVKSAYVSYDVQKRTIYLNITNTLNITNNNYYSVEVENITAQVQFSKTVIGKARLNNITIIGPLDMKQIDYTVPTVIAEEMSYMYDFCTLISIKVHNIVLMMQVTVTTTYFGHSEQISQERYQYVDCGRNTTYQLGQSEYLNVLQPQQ

With H0YEN5|P15880 (UniProt P15880), the NP40-soluble protein abundance (concentration: 0.1mM) was determined as 0.979 ± 0.063; the NP40-soluble protein abundance (concentration: 0.5mM) is 1.01 ± 0.1; the NP40-soluble protein abundance (concentration: 1mM) turned out to be 0.965 ± 0.14; the NP40-soluble protein abundance (concentration: 2mM) is 0.936 ± 0.19; the NP40-soluble protein abundance (concentration: 4mM) is 0.848 ± 0.21; the NP40-soluble protein abundance (concentration: 6mM) is 0.836 ± 0.21. The NP40-soluble protein abundance by setting is: (concentration: 8mM) 0.738 ± 0.17; (concentration: 10mM) 0.774 ± 0.2.
Take C9J050|C9JEJ2|P49585 (UniProt P49585): the NP40-soluble protein abundance worked out at 1.01 ± 0.094 (concentration: 0.1mM); 0.986 ± 0.078 (concentration: 0.5mM); 0.953 ± 0.074 (concentration: 1mM); 0.945 ± 0.077 (concentration: 2mM); 0.992 ± 0.073 (concentration: 4mM); 0.942 ± 0.058 (concentration: 6mM). The NP40-soluble protein abundance reads like this: (concentration: 8mM) 0.942 ± 0.079; (concentration: 10mM) 0.936 ± 0.054.
Regarding E7EX48|P51957|P51957-3 (UniProt P51957), the NP40-soluble protein abundance (concentration: 0.1mM) was found to be 1.01 ± 0.097; the NP40-soluble protein abundance (concentration: 0.5mM) was 0.987 ± 0.21; the NP40-soluble protein abundance (concentration: 1mM) turned out to be 0.961 ± 0.21; the NP40-soluble protein abundance (concentration: 2mM) was 1.01 ± 0.2; the NP40-soluble protein abundance (concentration: 4mM) is 0.986 ± 0.21; the NP40-soluble protein abundance (concentration: 6mM) stood at 0.957 ± 0.23. Besides, the NP40-soluble protein abundance runs as follows: (concentration: 8mM) 0.985 ± 0.25; (concentration: 10mM) 1.06 ± 0.25.
With F2Z3N7|C9JZ87|Q9NUM4 (UniProt Q9NUM4), the NP40-soluble protein abundance by setting is: (concentration: 0.1mM) 0.98 ± 0.036; (concentration: 0.5mM) 0.932 ± 0.076; (concentration: 1mM) 1.15 ± 0.077; (concentration: 2mM) 1.06 ± 0.048; (concentration: 4mM) 0.84 ± 0.18; (concentration: 6mM) 0.949 ± 0.045. Also, the NP40-soluble protein abundance reads like this: (concentration: 8mM) 0.989 ± 0.051; (concentration: 10mM) 0.969 ± 0.078.
As for “A6NJD9|A8MVT4|A8MYK1|Q16540 (UniProt Q16540)”, the NP40-soluble protein abundance runs as follows: (concentration: 0.1mM) 1.06 ± 0.1; (concentration: 0.5mM) 1.11 ± 0.23; (concentration: 1mM) 1.28 ± 0.22; (concentration: 2mM) 1.29 ± 0.31; (concentration: 4mM) 1.36 ± 0.41; (concentration: 6mM) 1.14 ± 0.35. The NP40-soluble protein abundance is, setting by setting: (concentration: 8mM) 1.19 ± 0.32; (concentration: 10mM) 1.2 ± 0.37.
